PubChem BioAssay (EPA / NIEHS)
Active and inactive are the calls of the source. Rule for the calls: active = hit-call score of the fitted dose curve at least 0.9, where 1 is the maximum; inactive = score below 0.9.

Tests used:
[1] = APR_HepG2_CellCycleArrest_24hr: Apredica 24-hour HepG2 Assay for Cell Cycle Arrest (AID 2282905); conditions: imaging, actives raise or lower the signal;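 note: cell cycle arrest scored as ratio of 2N to 4N nuclear DNA content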
Summary of the method: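 After 24 h exposure at 0.39–200 uM in 0.5% DMSO, fixed cells received Hoechst 33342 staining. Imaging quantified per-nucleus DNA content; gain or loss fitted against DMSO controls.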

[2] = APR_HepG2_NuclearSize_24hr: Apredica 24-hour HepG2 Assay for Nuclear Size (AID 2282907); conditions: high-content imaging, actives raise or lower the signal
Summary of the method: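 Nuclear size from Hoechst 33342-stained, formaldehyde-fixed HepG2 nuclei imaged by high-content microscopy, after 24 h dosing at ten concentrations from 0.39 to 200 uM in 0.5% DMSO; gain or loss relative to DMSO baseline.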

[3] = APR_HepG2_CellLoss_24hr: Apredica 24-hour HepG2 Assay for Cell Loss (AID 2282908); conditions: high-content imaging;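 for AC50: fit in both directions so a hit may be cell loss or gain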
Summary of the method: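 Nuclei stained with Hoechst 33342 after formaldehyde fixation (3.7%) were imaged at 20x to count cells. Exposure lasted 24 hr, at ten concentrations from 0.39 to 200 uM in duplicate, with 0.5% v/v DMSO. Fit bidirectional, relative to DMSO.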

[4] = APR_HepG2_MicrotubuleCSK_24hr: Apredica 24-hour HepG2 Assay for Microtubule CSK Stabilty (AID 2282909); conditions: HepG2 microtubule cytoskeleton imaging, actives raise or lower the signal
Summary of the method: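 Fixed HepG2 cells were stained for alpha-tubulin and imaged after 24 hr exposure to ten concentrations spanning 0.39–200 uM in 0.5% DMSO. Signal change was fitted in both directions relative to DMSO; taxol was the positive control.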

[5] = APR_HepG2_MitoticArrest_24hr: Apredica 24-hour HepG2 Assay for Mitotic Arrest (AID 2282910); conditions: high-content imaging, actives raise or lower the signal
Summary of the method: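 Treatment lasted 24 hr in the human HepG2 line at 0.39–200 uM, solvent held at 0.5% DMSO. Fixed cells were stained with Hoechst 33342 and anti-phospho-histone H3, imaged at 20x, and analysed by gain- or loss-of-signal fitting against DMSO.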

[6] = APR_HepG2_MitoMembPot_24hr: Apredica 24-hour HepG2 Assay for Mitochondrial Membrane Potential (AID 2282911); conditions: imaging, actives raise or lower the signal
Summary of the method: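 HepG2 human liver cells were exposed 24 hr to compounds at 0.39–200 uM (final DMSO 0.5% v/v) in duplicate. MitoTracker Red CMXRos (250 nM, 30 min) was loaded before formaldehyde fixation; fluorescence was imaged by ArrayScan HCS and fitted bidirectionally versus DMSO.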

[7] = APR_HepG2_MitoMass_24hr: Apredica 24-hour HepG2 Assay for Mitochondrial Mass (AID 2282912); conditions: high-content imaging, actives raise or lower the signal
Summary of the method: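 Endpoint is MitoTracker Red CMXRos (250 nM, 30 min, pre-fixation) intensity from 20x high-content imaging, nuclei located by Hoechst. Human HepG2 cells received ten concentrations from 0.39 to 200 uM in 0.5% DMSO for 24 hr, duplicate wells. Bidirectional fit relative to DMSO.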

[8] = APR_HepG2_p53Act_24hr: Apredica 24-hour HepG2 Assay for p53 Activation (AID 2282913); conditions: high-content imaging, actives raise or lower the signal;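 note: p53 protein immunofluorescence averaged per cell in HepG2 with Hoechst nuclei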
Summary of the method: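 HepG2 cells exposed 24 hr to compounds at 0.39–200 uM (10 concentrations, duplicate), final DMSO 0.5% v/v. After formaldehyde fixation and Triton permeabilization, p53 was immunolabeled (sheep anti-p53, Cy5 secondary) with Hoechst 33342 nuclear counterstain, then imaged by high-content fluorescence microscopy.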

[9] = APR_HepG2_CellCycleArrest_72hr: Apredica 72-hour HepG2 Assay for Cell Cycle Arrest (AID 2282914); conditions: high-content imaging, actives raise or lower the signal
Summary of the method: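 HepG2 cells were exposed to compounds at 0.39–200 uM (0.5% v/v DMSO final, duplicates) for 72 hr, fixed in 3.7% formaldehyde, permeabilized and stained with Hoechst 33342. Nuclear DNA content was quantified by high-content imaging; gain or loss of signal was fitted bidirectionally against DMSO.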

[10] = APR_HepG2_CellLoss_72hr: Apredica 72-hour HepG2 Assay for Cell Loss (AID 2282915); conditions: high-content imaging
Summary of the method: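 HepG2 cells were exposed for 72 hr to compounds at 0.39–200 uM (ten concentrations, duplicate) in 0.5% v/v final DMSO. Nuclei were stained with Hoechst 33342 after 3.7% formaldehyde fixation, imaged at 20x, and counted; fits bidirectional versus DMSO.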

Measured: AC50

Oc1ccc2ccccc2c1
not listed: [10]
inactive: all other assays above

Cc1c2ccccc2c(C)c2c1ccc1ccccc12
inactive: [7]
active: [1] 44.6 µM | [2] 77.3 µM | [3] 56.1 µM | [4] 74.5 µM | [5] 49.3 µM | [6] 95.7 µM | [8] 0.069 µM | [9] 6.16 µM

CCCCCCCC[Si](OCC)(OCC)OCC
active: [3] 118 µM | [6] 29.8 µM | [9] 0.03 µM | [10] 34 µM
not listed: [8]
inactive: all other assays above

CC[C@@H]1C[C@H](N(Cc2cc(C(F)(F)F)cc(C(F)(F)F)c2)C(C)=O)c2cc(C(F)(F)F)ccc2N1C(=O)OC(C)C
active: [6] 0.0358 µM
not listed: [8] | [10]
inactive: all other assays above

C[C@]12CC[C@@H]3c4ccc(O)cc4CC[C@H]3[C@@H]1CC[C@H]2O
inactive: [1] | [7]
active: [2] 105 µM | [3] 68.1 µM | [4] 100 µM | [5] 97.1 µM | [6] 16.8 µM | [9] 173 µM

Cc1ncc(CO)c(CO)c1O
not listed: [8] | [10]
inactive: all other assays above

C[C@]12CC[C@@H]3c4ccc(O)cc4CC[C@H]3[C@@H]1CCC2=O
not listed: [8]
inactive: all other assays above

CCCCCCCCCCCC[N+](C)(C)C
active: [1] 59 µM | [3] 75.6 µM | [5] 50.2 µM | [7] 180 µM
inactive: [2] | [4] | [6] | [9]

CN1C(=O)CC[C@H]1c1cccnc1
not listed: [8]
inactive: all other assays above

CCCCOC(=O)CC(CC(=O)OCCCC)(OC(C)=O)C(=O)OCCCC
active: [3] 27.7 µM | [6] 70.8 µM | [10] 42.5 µM
not listed: [8]
inactive: all other assays above

Cc1ccc(C(C)C)cc1
not listed: [8] | [10]
inactive: all other assays above

CCCCCCCCN(C)CCCCCCCC
not listed: [8]
inactive: all other assays above

CC/C(=C(/CC)c1ccc(O)cc1)c1ccc(O)cc1
inactive: [2] | [4] | [6]
active: [1] 20.9 µM | [3] 90.9 µM | [5] 50 µM | [7] 46 µM | [9] 31.3 µM | [10] 79.5 µM

O=C1c2ccccc2C(=O)N1CCc1noc(-c2ccc(CN3CCCCCC3)s2)n1
not listed: [8]
inactive: all other assays above

CC(=O)N1CCN(c2ccc(OC[C@H]3CO[C@](Cn4ccnc4)(c4ccc(Cl)cc4Cl)O3)cc2)CC1
active: [3] 28.6 µM | [4] 103 µM | [6] 118 µM
not listed: [8] | [10]
inactive: all other assays above

OCCO
not listed: [8] | [10]
inactive: all other assays above

O=C(O)Cn1c(=O)n(Cc2ccc(Br)cc2F)c(=O)c2ccc(Cl)cc21
not listed: [8]
inactive: all other assays above

CC(C)(c1cc(Br)c(O)c(Br)c1)c1cc(Br)c(O)c(Br)c1
inactive: [2] | [4] | [7]
active: [1] 77 µM | [3] 92.1 µM | [5] 96.3 µM | [6] 66.1 µM | [9] 82.9 µM

CCN(Cc1cccnc1)C(=O)c1cccc(Cl)c1[C@]1(C)C(=O)N(Cc2ccc(OC)cc2OC)c2ccc(Cl)cc21
active: [6] 50.3 µM | [10] 14.4 µM
not listed: [8]
inactive: all other assays above

O=c1[nH]sc2ccccc12
active: [3] 29 µM | [4] 38.2 µM | [5] 13.5 µM | [7] 15.7 µM | [9] 21.4 µM | [10] 18.1 µM
inactive: [1] | [2] | [6]

CCCCCCCCCCCCO
not listed: [8] | [10]
inactive: all other assays above

Cc1cn([C@H]2C[C@H](N=[N+]=[N-])[C@@H](CO)O2)c(=O)[nH]c1=O
active: [9] 46.3 µM
not listed: [8]
inactive: all other assays above

CCOC(=O)O[C@H](C)OC(=O)c1ccc2c(c1)cc(C(=O)NC1CCN(C(C)C)CC1)n2Cc1cc(-c2ccc(Cl)s2)on1
inactive: [2] | [9]
active: [1] 94.5 µM | [3] 9.26 µM | [4] 25 µM | [5] 10.1 µM | [6] 44.4 µM | [7] 167 µM

CC(C)(C)c1cc(/C=C2\SC(N)=NC2=O)cc(C(C)(C)C)c1O
active: [1] 64.9 µM | [3] 53.1 µM | [4] 29.5 µM | [5] 52.3 µM | [7] 32.7 µM | [10] 32.4 µM
inactive: [2] | [6] | [9]

O=C1CCC(C2CCCCC2)CC1
active: [6] 19.8 µM
not listed: [8] | [10]
inactive: all other assays above

CC1=CC(=O)/C(=C(/C)O)C(=O)O1
not listed: [8] | [10]
inactive: all other assays above

O=C1O[C@H]([C@@H](O)CO)C(O)=C1O
active: [10] 16.1 µM
not listed: [8]
inactive: all other assays above

CCO[Si](CCCNC(N)=O)(OCC)OCC
not listed: [8] | [10]
inactive: all other assays above

Cc1cccc2ccccc12
not listed: [8] | [10]
inactive: all other assays above

CC(C)(C)c1csc(-c2cc3cc(OCc4ccccc4CC(=O)O)ccc3o2)n1
not listed: [8]
inactive: all other assays above

CCN(CC)C(=O)c1cc(S(=O)(=O)Cc2ccccc2)c(N2CCC(c3ccccc3)CC2)cc1N(CC)CCN(C)C
active: [1] 75.9 µM | [3] 5.48 µM | [4] 11.1 µM | [5] 1.59 µM | [7] 23.1 µM | [9] 3.21 µM | [10] 2.54 µM
inactive: [2] | [6]

CCCCCCCCCC(=O)O
not listed: [8]
inactive: all other assays above

CC1(C)NC(=O)N(c2ccc([N+](=O)[O-])c(C(F)(F)F)c2)C1=O
not listed: [8] | [10]
inactive: all other assays above

CN(C)c1ccc(C(=C2C=CC(=[N+](C)C)C=C2)c2ccc(N(C)C)cc2)cc1
active: [1] 0.747 µM | [3] 6.05 µM | [4] 22 µM | [5] 4.66 µM | [6] 27.3 µM | [9] 0.407 µM | [10] 3.23 µM
inactive: [2] | [7]

O=C(O)Cc1cc(I)c(Oc2ccc(O)c(I)c2)c(I)c1
not listed: [8]
inactive: all other assays above

COc1cc(C(=O)NC2CCN(C)CC2)ccc1Nc1ncc2c(n1)N(C1CCCC1)CC(F)(F)C(=O)N2C
not listed: [8]
inactive: all other assays above

Cc1cc(F)ccc1-c1cc(N2CC[C@@H](O)[C@H]2CO)ncc1N(C)C(=O)C(C)(C)c1cc(C(F)(F)F)cc(C(F)(F)F)c1
not listed: [8] | [10]
inactive: all other assays above

Clc1cc(Cl)c2c(c1)N=C1CCCCCN1C2
active: [6] 0.0248 µM
not listed: [8]
inactive: all other assays above

CC(O)CC(C)(C)O (stereo not drawn)
not listed: [8] | [10]
inactive: all other assays above

CCCCCc1ccc(N)cc1
not listed: [8]
inactive: all other assays above
